Several values for one entry are separate records, joined by “and”; a condition that tells them apart may be missing. Identical values can stand only once. The whole screen tested about 18,000 compounds, of which about 1,200 (6.7%) were called active. Where a call stands in place of a potency, no number is given. About 16% were inconclusive and are not listed. This excerpt belongs to a sample that is enriched for actives. Unmarked numbers belong to inactive results. Calls follow the shape of the full dose curve; tested in HEK293 cells.
experiment: qHTS for Inhibitors of binding or entry into cells for Marburg Virus; settings: Marburg virus pseudotype entry/binding inhibition, cell-based; series mostly up to 49.2 µM
Potency is read from the fitted curve at half-maximal effect.

Compound	Potency	activity change, negative = inhibition
COc1cc(Nc2nccc(-c3cnn4ncccc34)n2)cc(OC)c1	3.53 µM (active)	
CCCCCCN1C[C@@H](O)[C@H](n2cc(C3CC3)nn2)C[C@H]1c1ccccc1		inactive
CC1=C2[C@@H](O)[C@H]([C@@H](C)C(=O)NCCC(C)C)CC[C@@]2(C)C=CC1=O		inactive
CC(C)(Cc1c[nH]c2ccc(Cl)cc12)NCCOc1ccccc1OCC1CC1	11.2 µM (active) and 8.91 µM (active)	
C=C1/C(=C\C=C2\CCCC3(C)C2CCC3C(C)/C=C/C(O)C2CC2)CC(O)CC1O (stereo not drawn)		inactive
CCCCC/C=C\C/C=C\C/C=C\CCCCC(=O)NCC(=O)O		inactive
CC(=O)C1=C(C)N(Cc2ccccc2)C(=O)NC1c1cccs1 (stereo not drawn)		3.55% [at 8.59 µM]
CC(C)c1cc(C(=O)N2CCOc3ccc(CN4CCC(Oc5cccnc5)CC4)cc3C2)n[nH]1		inactive
CC(C)(C)Nc1oc(-c2ccccc2)nc1C=Cc1ccccc1		3.65% [at 8.59 µM]
CC1=C(/C=C/C(C)=C/C=C/C(C)=C/C=C/C=C(C)/C=C/C=C(C)/C=C/C(=O)[C@]2(C)C[C@@H](O)CC2(C)C)C(C)(C)C[C@H](O)C1		inactive
NNc1nnc(NN)c2ccccc12		inactive
O=S1(=O)CC(O)c2cc(Br)ccc2N1Cc1cccc(F)c1 (stereo not drawn)		inactive
CCCNC(=O)CC1OC(C2CCCCC2)Cc2ccccc21 (stereo not drawn)		-26.1% [at 8.59 µM]
COCC(=O)Nc1cc(C(=O)N2CCCC(c3ccccc3)CC2)c2c(c1)nc(-c1ccncc1)n2C (stereo not drawn)		inactive
O=C1C=C(c2ccccc2)CCC1		inactive
COc1ccc([C@@H](NC(=O)C(F)(F)F)C2CCCC=C2c2ccccc2)cc1OC (stereo partly drawn)		2.89% [at 8.59 µM]
C#C[C@]1(O)CC[C@H]2[C@@H]3CCC4=C/C(=N/O)CC[C@@H]4[C@H]3CC[C@@]21CC		inactive
CC(C)=CCCC(C)=CCN1C(=O)[C@]2(O[C@H](C)CC3=CCCC32)c2c(Br)cccc21 (stereo partly drawn)		10.2% [at 8.59 µM]
CC(C)[C@@H](CC(=O)N[C@@H]1CCNC[C@H]1C(=O)N[C@H](CC(=O)N[C@@H](CCC(=O)O)CC(=O)O)Cc1ccccc1)NC(=O)C[C@H](CO)NC(=O)[C@@H]1CNCC[C@H]1N		inactive
c1ccc(CCCCN2CCC(c3ccccc3)CC2)cc1	14.1 µM (active)	
CCCN(C/C=C\I)[C@@H]1CCc2cccc(O)c2C1	25.1 µM (active)	
FCOC(C(F)(F)F)C(F)(F)F		inactive
O=C(O)C1CCCN(CCC=C(c2ccccc2)c2ccccc2)C1 (stereo not drawn)		inactive
Cc1ccc(-c2ccc(C(=O)N3CCc4nnc(CNC(=O)c5ccccc5)n4CC3)cc2)cc1		inactive

Compound	Potency	activity change, negative = inhibition
COc1ccc(-c2c(C)cc3oc(=O)cc(-c4ccccc4)c3c2C)cc1F		inactive
COc1ccc([C@H]2C[C@@H](n3cc(COC(=O)c4ccccc4)nn3)[C@H](O)CN2C(=O)c2cccs2)cc1		inactive
COC(=O)C12C[C@H](C)C3C(C)C(c4ccccc4C31)N2C(=O)C(F)(F)F (stereo partly drawn)		-25.2% [at 8.59 µM]
C=C(C)C(=O)c1ccc(F)cc1		inactive
CCCCC/C=C\C/C=C\C/C=C\CCCCCCC(N)=O		inactive
CC(=O)Oc1c2c(c3c(c1CC=C(C)C)O[C@@]14C(=CC5CC1C(C)(C)OC4(C/C=C(\C)C(=O)O)C5=O)C3=O)OC(C)(CCC=C(C)C)C=C2 (stereo partly drawn)	3.55 µM (active)	
COC(=O)[C@H]1[C@@H](c2ccccc2)NC(=O)O[C@@H]1C		55.5% [at 8.59 µM]
CCOC(=O)C1=C(C)c2ccccc2OC1C(=O)OCC (stereo not drawn)		inactive
COC(=O)N[C@@H](c1ccccc1)[C@]1(C(=O)OC)CCCC1=O		-27.3% [at 8.59 µM]
O=S1(=O)CC(N2CCN(CCO)CC2)CN1C1CCCC1 (stereo not drawn)		inactive
O=S(O)S(=O)(=O)O		inactive
Cc1cccc([C@H]2[C@@H]3C=CC[C@@H](C)[C@@H]3C(=O)N2Cc2ccccc2)c1		inactive
COC(=O)C1=C(C(=O)OC)[C@@H]2N(C)c3ccccc3[C@@]23C[C@@H](C(=O)OC)N(C(=O)c2ccco2)C3=N1		74% [at 8.59 µM]
Cc1ccc(NC(=O)O[C@@H]2C(=O)c3cc(Br)ccc3O[C@H]2c2ccc3c(c2)OCO3)cc1Br		inactive
COc1ccc([C@]23Cc4cc(OC)c(OC)cc4[C@H](O2)c2c(cc(C)oc2=O)O3)cc1		8.88% [at 8.59 µM]
CC1(OC(=O)C2CCCC2)C(=O)C=C2C=C(c3ccc(C#N)cc3)OC=C2C1=O (stereo not drawn)		inactive
CC[C@H]1CN2CCc3cc(OC)c(OC)cc3[C@@H]2C[C@@H]1C[C@H]1NCCc2cc(OC)c(OC)cc21	0.398 µM (active)	
CCCC(C(=O)OCCN(CC)CC)(c1ccccc1)c1ccccc1	15.8 µM (active)	
CCOC(=O)C1C/C(=C\C(C)=O)c2cccc(C(F)(F)F)c2O1 (stereo not drawn)		inactive
OC[C@H]1O[C@H](C#Cc2ccccc2)C=C[C@H]1O		19.6% [at 8.59 µM]
Oc1ccc(-c2c(-c3ccccc3)nn3c(C(F)(F)F)cc(C(F)(F)F)nc23)cc1		inactive
Cc1cc2c(nc1C)CCCCN2C[C@H](C)ON=C1[C@H]2CCn3c(=O)n(-c4ccccc4)c(=O)n3[C@@H]2[C@H](O)[C@@H]2O[C@H]12		26% [at 8.59 µM]
COc1ccccc1CNc1ncnc2ccc(-c3c(C)noc3C)cc12		inactive
O=C(O)C1CCN(c2ncnc3ccc(-c4ccccc4C(F)(F)F)cc23)CC1	112 µM (active)	
